Among the data in PubChem BioAssay (EPA / NIEHS) are outcome and AC50 values, retold here.

A short description of experiment [1]: CCTE_Shafer_MEA_dev_active_electrodes_number: CCTE's Neural Network Formation Assay for Number of Active Electrodes, Shafer Lab (AID 2284040; active = hit-call score of the fitted dose curve at least 0.9, where 1 is the maximum;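 as to AC50: potency for loss of active electrodes versus DMSO so lower counts are hits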). In a few lines:
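Rat cortical primary cultures, 1.5 x 10^5 cells/well, PEI-coated MEA, laminin drop. Continuous exposure DIV 0–12; full media/compound change DIV 5, 9. Readout: electrodes with mean firing ≥5 spikes/min; AUC across days; loss vs DMSO.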

A short description of experiment [2]: CCTE_Shafer_MEA_dev_burst_rate: CCTE's Neural Network Formation Assay for Burst Rate, Shafer Lab (AID 2284042).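 As to AC50: potency for loss of burst rate below DMSO control.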 In a few lines: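 Primary rat cortical neurons on PEI-coated 48-well MEA plates (laminin added with cells at plating) (16 electrodes/well), exposed from plating to day 12, dosing renewed at DIV 5 and 9. Burst rate averaged over active electrodes, recorded DIV 5, 7, 9, 12, summarized as AUC; loss versus DMSO.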

A short description of experiment [3]: CCTE_Shafer_MEA_dev_bursting_electrodes_number: CCTE's Neural Network Formation Assay for Number of Bursting Electrodes, Shafer Lab (AID 2284043; active = hit-call score of the fitted dose curve at least 0.9, where 1 is the maximum;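 as to AC50: potency is for loss of bursting electrodes relative to DMSO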). In a few lines: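 Primary rat cortical neurons were cultured on PEI-coated 48-well MEA plates (16 electrodes/well) and exposed from plating through day 12, with compound renewed at feeds on DIV 5 and 9. Electrodes bursting ≥1 per 2 min were counted on DIV 5, 7, 9, 12; trapezoidal AUC taken.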

The nature of experiment [4]: CCTE_Shafer_MEA_dev_per_burst_interspike_interval: CCTE's Neural Network Formation Assay for Burst Interspike Interval, Shafer Lab (AID 2284044).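 Also: mean spike spacing inside bursts as AUC over recordings on days 5 7 9 12.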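 As to AC50: potency for a decrease of within-burst interspike interval below DMSO level.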 In a few lines:
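Developmental network-formation MEA in primary rat cortical cultures with exposure spanning days 0–12. Within-burst ISI is averaged per well and integrated across recording days by area under the curve, with DMSO as negative control baseline.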

The nature of experiment [5]: CCTE_Shafer_MEA_dev_burst_duration_mean: CCTE's Neural Network Formation Assay for Mean Burst Duration, Shafer Lab (AID 2284045).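 As to AC50: curve fitted for loss meaning shorter burst duration than DMSO.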 In a few lines: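 Primary rat cortical neurons on PEI-coated 16-electrode MEA wells, exposed from plating through day 12 with compound renewed at DIV 5 and 9; spontaneous activity recorded days 5, 7, 9, 12. Well-mean burst duration collapsed as trapezoidal AUC, fitted for loss versus DMSO.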

Experiment [6] is described as follows: CCTE_Shafer_MEA_dev_interburst_interval_mean: CCTE's Neural Network Formation Assay for Mean Interburst Interval, Shafer Lab (AID 2284046).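 Also: well-mean interburst interval of bursting electrodes as AUC over four recording days; curve fitted for decrease in interburst interval relative to DMSO.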 In a few lines: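 Recordings on days 5, 7, 9 and 12 give well-mean interburst interval across actively bursting electrodes, summarized as area under the curve. Cultures: rat cortical neurons, continuous exposure from day 0, compound renewed at feeds; decrease analyzed versus DMSO.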

Experiment [7] in a line: CCTE_Shafer_MEA_dev_inter_network_spike_interval_mean: CCTE's Neural Network Formation Assay for Mean Inter-network Spike Interval, Shafer Lab (AID 2284047).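 As to AC50: potency for a decrease in mean inter-network spike interval below DMSO.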 In a few lines: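 Primary rat cortical neurons on 16-electrode MEA wells, exposed from plating day 0 through DIV 12, compound renewed at DIV 5 and 9 media changes. Mean interval between network-spike peaks recorded DIV 5, 7, 9, 12; collapsed as trapezoidal AUC, fitted downward versus DMSO.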

A short description of experiment [8]: CCTE_Shafer_MEA_dev_network_spike_number: CCTE's Neural Network Formation Assay for Number of Network Spikes, Shafer Lab (AID 2284048).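 Also: synchronized bursts across electrodes counted on days 5 7 9 12 and integrated as AUC.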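 As to AC50: fit as a loss of signal meaning fewer network spikes than DMSO.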 In a few lines:
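Primary rat cortical neurons were seeded at 1.5 x 10^5 cells/well on PEI-coated 16-electrode MEA wells with laminin, exposed from plating day 0, compound renewed at DIV 5 and 9. Network spikes were recorded on days 5, 7, 9, 12 and summarized as trapezoidal AUC versus DMSO.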

The subject of another experiment is DIO2 (gene 1734). Put plainly: CCTE_GLTED_hDIO2: CCTE's human Deiodinase 2 (DIO2) Inhibition Assay, Great Lakes Toxicology and Ecology Division (GLTED) Lab (AID 2284050; active = hit-call score of the fitted dose curve at least 0.9, where 1 is the maximum). In a few lines:
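In this cell-free test, chemicals are exposed to human deiodinase type 2 for 3 hours. Released iodide is determined spectrophotometrically via the Sandell-Kolthoff method, and signal loss relative to DMSO is fitted.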

Experiment [9] deals with Estrogen receptor (Homo sapiens) (UniProt P03372). Put plainly: CCTE_Deisenroth_AIME_384WELL_LUC_Shift: CCTE's 384-well Estrogen Receptor Transactivation Assay with AIME metabolic competence data shift (ERTA luciferase; difference in metabolism positive and negative), Deisenroth Lab (AID 2284041).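 Also: shift is response with S9 minus without S9 so positive means metabolism raised ER signal.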 In a few lines:
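Here, parent compounds undergo 2 h phase I metabolism by PB/BNF-induced rat S9 before 24 h transactivation in VM7Luc4E2 cells; the curve models S9-positive minus S9-negative response over a 10-point series.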

Values joined by “and” are separate entries in the source; they are usually repeats but may differ in a detail not shown here. Equal entries are not always repeated. Records with an inconclusive call do not appear. A structure can be active in one record and inactive in another. Active and inactive are the calls of the source. The calls were made as follows, unless noted: active = hit-call score of the fitted dose curve at least 0.9, where 1 is the maximum; inactive = score below 0.9.

Chain of Estrogen receptor (Homo sapiens) (P03372 whole entry, looked up): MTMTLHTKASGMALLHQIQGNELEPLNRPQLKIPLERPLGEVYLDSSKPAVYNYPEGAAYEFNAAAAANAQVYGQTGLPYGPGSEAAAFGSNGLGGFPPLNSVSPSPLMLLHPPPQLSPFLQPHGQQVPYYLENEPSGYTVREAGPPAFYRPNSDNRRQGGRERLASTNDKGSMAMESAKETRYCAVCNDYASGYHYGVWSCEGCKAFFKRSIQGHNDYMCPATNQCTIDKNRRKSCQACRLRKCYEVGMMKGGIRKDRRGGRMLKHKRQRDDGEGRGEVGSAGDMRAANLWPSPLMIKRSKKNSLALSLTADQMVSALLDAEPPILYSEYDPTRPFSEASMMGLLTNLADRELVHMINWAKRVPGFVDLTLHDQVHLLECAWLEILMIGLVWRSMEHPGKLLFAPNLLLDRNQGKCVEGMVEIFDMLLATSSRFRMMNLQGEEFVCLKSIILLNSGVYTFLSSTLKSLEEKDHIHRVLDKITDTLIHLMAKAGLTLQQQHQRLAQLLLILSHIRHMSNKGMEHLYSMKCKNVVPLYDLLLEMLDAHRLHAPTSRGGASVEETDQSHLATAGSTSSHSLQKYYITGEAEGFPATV

In the case of `CC(=NC#N)N(C)Cc1ccc(Cl)nc1`, the call in experiment [1], in experiment [2], in [3], in [4], in [5] and in [6] was inactive. The molecule was classed as inactive in experiment [7] and in experiment [8].
What is called AC50 is the concentration giving half of the maximal activity seen. Regarding `CC[C@H](C)[C@H]1O[C@]2(C=C[C@@H]1C)C[C@@H]1C[C@@H](C/C=C(\C)[C@@H](O[C@H]3C[C@H](OC)[C@@H](O[C@H]4C[C@H](OC)[C@@H](NC)[C@H](C)O4)[C@H](C)O3)[C@@H](C)/C=C/C=C3\CO[C@@H]4[C@H](O)C(C)=C[C@@H](C(=O)O1)[C@]34O)O2`, the concentration at half-maximal activity (AC50) in experiment [1] is 55 nM (active) and 4.37 nM (active); in experiment [2], 21.3 nM (active) and 3.47 nM (active); in experiment [3] it was 43.5 nM (active) and 3.01 nM (active); in experiment [4] it was 44.7 nM (active) and 5.36 nM (active); in experiment [5] it was 20.1 nM (active) and 1.89 nM (active); in experiment [6] it was 220 nM (active) and 2.96 nM (active). Further, the AC50 is 0.16 µM (active) in experiment [7]; 47.4 nM (active) and 4.79 nM (active) in [8]; 31.3 µM (active) with DIO2 (gene 1734). The call in experiment [7] was inactive.
Take `CCCCOC(=O)[C@@H](C)Oc1ccc(Oc2ccc(C#N)cc2F)cc1`: the result in experiment [9] was inactive.
Regarding `CSc1nc(NC(C)C)nc(NC(C)C)n1`, the outcome in [9] was inactive.
Consider `C#CCC1=C(C)C(OC(=O)C2C(C=C(C)C)C2(C)C)CC1=O` (stereo unspecified), for which the call in experiment [1], in experiment [2], in experiment [4], in experiment [5], in [6] and in [8] was inactive. Further, the results for the half-maximal activity concentration (AC50) (in experiment [3]; in experiment [7]; in the experiment on DIO2 (gene 1734)) were 4.27 µM (active), 9.95 µM (active) and 42.4 µM (active), respectively.
Turning to `CCOP(=O)(NC(C)C)Oc1ccc(SC)c(C)c1` (stereo unspecified), the AC50 in experiment [1] is 33.4 µM (active); in [2], 40.1 µM (active); in experiment [3], 32.3 µM (active); in [5], 17.3 µM (active); in experiment [6], 31.5 µM (active); in experiment [8], 79500 nM (active). The molecule was classed as inactive in experiment [1], in [2], in experiment [3], in experiment [4], in experiment [5] and in experiment [6]. In addition, the result in experiment [7] and in experiment [8] was inactive.
With `CCc1cccc(CC)c1N(COC)C(=O)CCl`, in the experiment on DIO2 (gene 1734), the AC50 is 61.1 µM (active).
With `CCOP(=O)(SC(C)CC)N1CCSC1=O` (stereo unspecified), the molecule was classed as inactive in experiment [1], in experiment [2], in experiment [4], in experiment [5], in experiment [6] and in experiment [7]. In addition, in experiment [8], the outcome was inactive.
In the case of `COP(=O)(OC)SCn1c(=O)oc2cc(Cl)cnc21`, in experiment [9], the AC50 was 71.1 µM (active).
With `CC(Oc1cccc(Cl)c1)C(=O)O` (stereo unspecified), the molecule was classed as inactive in [1], in experiment [2], in experiment [3], in experiment [4], in [5] and in experiment [6]. For the same molecule, the molecule was called inactive in [7] and in experiment [8].
In the case of `CSC1=N[C@@](C)(c2ccccc2)C(=O)N1Nc1ccccc1`, the outcome in experiment [1], in experiment [2], in experiment [3], in [4], in experiment [5] and in experiment [6] was inactive. The call in experiment [7] and in experiment [8] was inactive.
`CCOP(=S)(OCC)Oc1cc(C)nc(C(C)C)n1`: the concentration at half-maximal activity (AC50) in [1] was 75.9 µM (active); in experiment [3], 60.2 µM (active). The call in experiment [2], in experiment [4], in experiment [5], in experiment [6], in experiment [7] and in [8] was inactive.
Regarding `S=C1NCCN1`, the concentration at half-maximal activity (AC50) in experiment [1] is 3.82 µM (active). In addition, the call in [2], in [3], in [4], in experiment [5], in experiment [6] and in [7] was inactive. The outcome in experiment [8] was inactive.
Turning to `CN1COCN(Cc2cnc(Cl)s2)C1=N[N+](=O)[O-]`, the outcome in [1], in experiment [2], in experiment [3], in experiment [4], in experiment [5] and in [6] was inactive. Besides, the result in [7] and in experiment [8] was inactive.
With `O=[N+]([O-])c1cc(C(F)(F)F)c(Cl)c([N+](=O)[O-])c1Nc1ncc(C(F)(F)F)cc1Cl`, the AC50 in experiment [1] was 0.905 µM (active); in [2], 0.39 µM (active); in experiment [3], 0.374 µM (active); in [4] it was 783 nM (active); in [5] it was 0.549 µM (active); in [6] it was 0.885 µM (active). In addition, the half-maximal activity concentration (AC50) was 1.9 µM (active) in [7], 425 nM (active) in [8] and 2.04 µM (active) in the experiment on DIO2 (gene 1734). The outcome in [9] was inactive.
Consider `CCOC(=O)CC(SP(=O)(OC)OC)C(=O)OCC` (stereo unspecified), for which the molecule was called inactive in experiment [2], in experiment [4], in [5], in experiment [6], in experiment [7] and in [8].
`CC(C)[C@H](C(=O)O[C@H](C#N)c1cccc(Oc2ccccc2)c1)c1ccc(Cl)cc1`: the AC50 is 14.6 µM (active) in experiment [1]; 4.67 µM (active) in [2]; 4.15 µM (active) in experiment [3]; 17600 nM (active) in experiment [4]; 17.9 µM (active) in [6]; 703 nM (active) in experiment [8]. Also, the call in [5] and in experiment [7] was inactive.
Consider `CCOP(=S)(OCC)Oc1ccc2c(C)c(Cl)c(=O)oc2c1`, for which the AC50 in experiment [1] was 65.8 µM (active); in experiment [3], 50 µM (active). In addition, the call in experiment [2], in experiment [4], in experiment [5], in [6], in [7] and in [8] was inactive.
With `CC(C)=CC1C(C(=O)OCN2C(=O)C3=C(CCCC3)C2=O)C1(C)C` (stereo unspecified), the outcome in [1], in [2], in [3], in experiment [4], in experiment [5] and in [6] was inactive. Further, the molecule was classed as inactive in experiment [7] and in experiment [8]. The AC50 with DIO2 (gene 1734) was 70 µM (active).
As to `CCOP(=S)(OCC)SCCSCC`, the molecule was called inactive in experiment [1], in experiment [2], in [3], in [4], in experiment [5] and in experiment [6]. The call in [7] and in experiment [8] was inactive.
